# Measurements published in PubChem BioAssay AID651871 (Sanford-Burnham Center for Chemical Genomics, 2012).
# Values joined by “and” are separate entries in the source; they are usually repeats but may differ in a detail not shown here. Identical values can stand only once.
# Tested on: H9c2
# Experiment: cardiomyocyte survival under oxidative or metabolic stress – cell-based, panel, H9c2 and HL-1, ATP luminescence, set 2, SAR follow-up (AID 651871);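 further: cells exposed to stressor for 2 h before ATP readout; reference of the scale not given here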
# Details: H9c2/HL-1 cardiomyocytes, 2-deoxyglucose stress, with 2-deoxyglucose; run 8, at 79 µM (top of the series)
row,Structure (SMILES),activity (protection/inhibition)
1,COc1ccc2c(c1OC)C(=O)N1c3ccccc3C(=O)N(Cc3cccc(Cl)c3Cl)C21 (stereo not drawn),89.8% and 74.3% and -3.43%
2,CCOC(=O)c1cccc(NC(=O)CNC(=O)c2cc(-c3cc(OC)c(OC)c(OC)c3)nc3ccccc23)c1,92.9%
3,COc1ccc2nc(-c3cc(OC)c(OC)c(OC)c3)cc(C(=O)NCC(=O)Nc3ccc(C(C)=O)cc3)c2c1,83.5%
